Screens: PubChem, National Center for Advancing Translational Sciences (NCATS)
This is a sample that favours compounds with a hit; in the whole collection about 8% have one here.
FMDV antiviral = blocks foot and mouth disease virus; FMDV antiviral cell-based qHTS; Potency, µM (titrated, usually from 57.9 µM), without a hit: top-dose activity change, negative = inhibition, usual class: inhibitors; actives 1.2% (n = 410,000); calls by dose curve; tested in HEK293T cells; note: read-out not given here; potency is the fitted concentration of half-maximal effect; % is set by controls: 0 for no effect and ±100 for the full control effect; nearly all actives have a fitted effect of over 45% in size
Marburg entry inh = inhibitors of Marburg virus binding or cell entry; Marburg virus pseudotyped entry inhibition, cell reporter; Potency, µM (titrated, usually from 37.8 µM), for inactives: at the top dose activity change, negative = inhibition, usual class: inhibitors; actives 1.8% (n = 300,000); calls by dose curve; tested in HEK293 cells; note: potency is the fitted concentration of half-maximal effect; % is set by controls: 0 for no effect and ±100 for the full control effect
SARS PLpro yeast = inhibitors of SARS-CoV papain-like protease in yeast; S. cerevisiae expressing SARS-CoV PLpro, growth rescue; Potency, µM (doses to about 32.9 µM), for inactives: top-dose activity, positive = growth rescue, most hits filed as activators; actives 0.19% (n = 330,000); calls by dose curve; note: potency is the fitted concentration of half-maximal effect; 0% is about no effect; nearly all actives have a fitted effect of over 55% in size
LASV entry inh = blocks Lassa virus binding to or entry into cells | actives 1.2% (n = 300,000) | Lassa virus pseudotype entry inhibition, cell reporter | Potency, µM (titrated, usually from 37.9 µM), without a hit: at the top dose activity change, negative = inhibition, hits mostly inhibitors; calls by dose curve; tested in HEK293 cells; note: potency is the fitted concentration of half-maximal effect; % is set by controls: 0 for no effect and ±100 for the full control effect; nearly all actives have a fitted effect of over 50% in size
HCMV antiviral = blocks human cytomegalovirus replication. HFF cells, HCMV-luciferase reporter, 72 h; stronger effect = lower value. activity change, negative = inhibition, % at 57.5 µM. actives 4.5% (n = 410,000). AID 1259415; in the data active = activity change below about -60%; inconclusive = no clear call, values can overlap the other calls; inactive = above about -39%; note: % is set by controls: 0 for no effect and ±100 for the full control effect
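Compounds were evaluated in HFFs infected with an HCMV luciferase reporter virus (MOI 1 PFU/cell). Luciferase in lysates collected 72 h post infection served as the replication measure.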
HCV inhibitor = HCV inhibition. Huh7.5.1 HCVcc-Cre infection, luciferase reporter, 44 h. Potency, µM (doses to about 41.8 µM), for inactives: top-dose activity change, negative = inhibition, usual class: inhibitors. actives 3.4% (n = 340,000). AID 651820; active = well fitted inhibition curve with a large enough effect; inconclusive = small, poorly fitted or top-dose-only effect, or another doubt; inactive = no such curve, though single readings can be large or run the other way; note: potency is the fitted concentration of half-maximal effect; % is set by controls: 0 for no effect and ±100 for the full control effect
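Compounds are dispensed onto cells plated 4 h earlier at 1,000 per well, with HCVcc-Cre virus (about 0.5 moi) added next. Following 44 h of culture, luminescent signal is measured for 15 sec after 15 min with substrate at room temperature.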
* = called active by the depositor; [ ] = dose if it differs, or a comment.

`COc1cnc(SC)nc1Nc1ccc(C#N)cc1` gave FMDV antiviral -15%, SARS PLpro yeast 1%, HCMV antiviral -35 and HCV inhibitor 22µM*.
`CC(C)Oc1ccc(C(=O)Nc2cccc(S(=O)(=O)N3CCCC3)c2)cc1` gave FMDV antiviral -6%, Marburg entry inh inconclusive, SARS PLpro yeast 3%, LASV entry inh inconclusive, HCMV antiviral inconclusive and HCV inhibitor 2.8µM*.
`COc1cc(C=CC(=O)c2cc(OC)c(OC)c(OC)c2)cc(OC)c1OC` gave FMDV antiviral 13µM*, Marburg entry inh inconclusive, LASV entry inh 7.9µM*, HCMV antiviral -97* and HCV inhibitor inconclusive.
Screening CCN(CC)c1ccc(NC(=O)CSc2nnc(C)c(=O)[nH]2)cc1 returned FMDV antiviral -12%, Marburg entry inh inconclusive, LASV entry inh -19%[46.1 µM] and HCMV antiviral 0.
Screening COn1c(-c2ccccc2)nc2c1CCc1c-2no[n+]1[O-] returned FMDV antiviral 0%, Marburg entry inh 27%, SARS PLpro yeast 3%, LASV entry inh 14%, HCMV antiviral -80* and HCV inhibitor 3%.
For COc1ccc2sc(C)nc2c1NC(C)=O the results were FMDV antiviral -14%, Marburg entry inh -2%[46.1 µM], SARS PLpro yeast 5%, LASV entry inh 2%, HCMV antiviral -17 and HCV inhibitor -4%.
Screening Cc1ccc(C)c(C(=O)N2CCC(C3(c4ccccn4)NC(=O)N(CC4CCCO4)C3=O)CC2)c1 (stereo not given) returned FMDV antiviral -6%.
For CC(NC(=O)C1CCOCC1)c1nnc2n1CCN(Cc1ccc(F)cc1)CC2 (stereo not given) the results were FMDV antiviral -11%.
Cc1ccc(C2C(C#N)=C3N=C(N)c4ccccc4N3C3=C2C(=O)CCC3)cc1 (stereo not given) was read as FMDV antiviral 6%, SARS PLpro yeast 1%, HCMV antiviral -22 and HCV inhibitor inconclusive.
COc1cccc(NC(=O)Nc2cccc(C)n2)c1 was read as FMDV antiviral 26%, Marburg entry inh 4%[46.1 µM], SARS PLpro yeast -2%, LASV entry inh inconclusive, HCMV antiviral 1 and HCV inhibitor -24%.
For COc1ccc(Cn2ccnc2SCC(=O)Nc2ccc(C)cc2C)cc1 the results were FMDV antiviral 11%, LASV entry inh inconclusive and HCMV antiviral -15.
N#C/C(=C(/O)CCl)c1nc2c(s1)CCc1ccccc1-2 was read as FMDV antiviral 25µM*, Marburg entry inh 21%[46.1 µM], SARS PLpro yeast -12%, LASV entry inh 12%, HCMV antiviral 42 and HCV inhibitor inconclusive.
Screening COC(=O)COc1ccc(/C=N/NC(=O)CN(c2ccccc2OC)S(=O)(=O)c2ccccc2)cc1 returned FMDV antiviral inconclusive, Marburg entry inh -15%[46.1 µM], SARS PLpro yeast 1%, LASV entry inh -1%, HCMV antiviral -100* and HCV inhibitor inconclusive.
Screening CN(C)c1cccc(NC2=CC(=[N+]3CCOCC3)CC(C)(C)C2)c1 returned FMDV antiviral 4%, Marburg entry inh -13%, SARS PLpro yeast 8%, LASV entry inh -26%, HCMV antiviral 47 and HCV inhibitor 8%.
For Cc1cccc(C)c1-n1ncc(C(=O)Nc2ccc3c(c2)OCCO3)c1C1CCN(C(=O)OC(C)(C)C)CC1 the results were FMDV antiviral -18%, LASV entry inh inconclusive and HCMV antiviral -30.
`CCc1ccc(-c2cc(C)no2)cc1S(=O)(=O)NCc1ccccc1OC` gave FMDV antiviral 50%, SARS PLpro yeast 1%, HCMV antiviral 5 and HCV inhibitor -22%.
`CNCc1c(OCc2ccccc2)ccc2ccccc12` gave FMDV antiviral -2%, Marburg entry inh inconclusive, SARS PLpro yeast -9%, LASV entry inh inconclusive, HCMV antiviral -7 and HCV inhibitor inconclusive.
Screening COc1ccc([N+](=O)[O-])cc1NC(=O)CSCc1ccc(Br)cc1 returned FMDV antiviral -29%, Marburg entry inh 1%, SARS PLpro yeast -9%, LASV entry inh 19%, HCMV antiviral 15 and HCV inhibitor inconclusive.
Screening CC(=O)N1c2ccc(S(=O)(=O)N3CCC(C(=O)Nc4cccc(C(F)(F)F)c4)CC3)cc2CC1C (stereo not given) returned FMDV antiviral inconclusive, SARS PLpro yeast -4%, HCMV antiviral -89* and HCV inhibitor 2.5µM*.
Screening COC(=O)c1sc(NC(=O)c2cc3c(s2)CCCC3)nc1C returned FMDV antiviral 27%, Marburg entry inh 11%, SARS PLpro yeast 2%, LASV entry inh -22%, HCMV antiviral -15 and HCV inhibitor inconclusive.
Cc1ccc(CNC(=O)C2CCCN(c3ncnc4onc(-c5ccc(F)cc5)c34)C2)cc1 (stereo not given) was read as FMDV antiviral -14%, LASV entry inh 4%[46.1 µM] and HCMV antiviral 1.
CN1C(=O)C(CC(=O)Nc2ccc(F)cc2)N(CCCc2ccccc2)C1=S (stereo not given) was read as FMDV antiviral inconclusive, Marburg entry inh 11µM*, SARS PLpro yeast -12%, LASV entry inh inconclusive, HCMV antiviral inconclusive and HCV inhibitor -17%.
CCOC(=O)Cc1csc(NC(=O)c2ccc3c(c2)OCO3)n1 was read as FMDV antiviral -9%, Marburg entry inh -4%, SARS PLpro yeast -3%, LASV entry inh -12%, HCMV antiviral 48 and HCV inhibitor -31%.
Cc1ccc(C)c(N2CCN(C(=O)CCS(=O)(=O)c3ccc4c(c3)CC(=O)N4C)CC2)c1 was read as FMDV antiviral -1%, LASV entry inh -2%[46.1 µM] and HCMV antiviral -19.
Screening Cc1csc(NC(=O)c2cc3c(s2)CCC3)n1 returned FMDV antiviral -41%, Marburg entry inh 13µM*, SARS PLpro yeast 3%, LASV entry inh inconclusive, HCMV antiviral 47 and HCV inhibitor 7%.
For Cc1nc2ccc(-c3nc4cc(N)ccc4o3)cc2[nH]1 the results were FMDV antiviral 0%, Marburg entry inh inconclusive, SARS PLpro yeast -1%, LASV entry inh inconclusive, HCMV antiviral 46 and HCV inhibitor 10µM*.
COc1ccc(NS(=O)(=O)c2cccc(C(=O)NCc3ccccc3CN3CCCC3)c2)cc1 was read as FMDV antiviral -4%, SARS PLpro yeast 0%, HCMV antiviral 0 and HCV inhibitor 11µM*.
`Cc1ccc(C(C)NC(=O)/C(C#N)=C\c2c(C)[nH]c3ccccc23)cc1` (stereo not given) gave FMDV antiviral -10%, Marburg entry inh inconclusive, SARS PLpro yeast -21%, LASV entry inh -11%, HCMV antiviral -61* and HCV inhibitor -10%.
